Experimental data as given in PMC9838217, “Structure of SALL4 zinc finger domain reveals link between AT-rich DNA binding and Okihiro syndrome”.
Residue numbers refer to the chain shown, from its start.

These sequences were tested against T1, SALL4 ZFC4 R900W (HT-SELEX) (Mus musculus, UniProt Q8BX22 870-940, R900W) (assay: HT-SELEX; high values mean tight binding). Conditions: protein: recombinant; vector His6-GST; dsDNA, one strand shown.
T1 sequence: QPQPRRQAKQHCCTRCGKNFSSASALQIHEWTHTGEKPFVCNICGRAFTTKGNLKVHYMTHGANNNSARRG
Method in brief: (§1)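 Library DNA (1.5 µg in cycle one, 200 ng in later cycles) was incubated with 1 µg of purified recombinant mouse SALL4 zinc finger cluster 4, residues 870–940, in 100 µl buffer (10 mM Tris–HCl pH 7.5, 50 mM NaCl, poly(dI-dC), DTT) at room temperature for 10 min. Up to 6 rounds of Ni2+ bead capture, washing, PCR amplification and reselection were run in triplicate. Reads from MiSeq sequencing were scanned for 6-mers. For each canonical k-mer, binding signal is its read fraction as fold change versus the original random library.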

Question: How did the binding signal turn out when GCGCTA was run?
Answer: 0.156 ± 0.0119 fold-change vs cycle 0

Question: For GCCGCC, which binding signal is on record?
Answer: 0.0335 ± 0.00625 fold-change vs cycle 0

Question: Which binding signal does the source give for CGGGGC here?
Answer: 0.0617 ± 0.00701 fold-change vs cycle 0

Question: ATGCGG was tested. Which binding signal did it give?
Answer: 0.275 ± 0.0176 fold-change vs cycle 0

Question: Which binding signal does the source give for ACGCCC here?
Answer: 0.137 ± 0.0108 fold-change vs cycle 0

Question: Which binding signal does the source give for GCGGAA here?
Answer: 0.245 ± 0.0256 fold-change vs cycle 0

Question: Which binding signal does the source give for CGAGCC here?
Answer: 0.138 ± 0.0111 fold-change vs cycle 0

Question: How did the binding signal turn out when ATTCTC was run?
Answer: 1.55 ± 0.0853 fold-change vs cycle 0

Question: For ACTATG, which binding signal is on record?
Answer: 1.37 ± 0.0399 fold-change vs cycle 0

Question: How did the binding signal turn out when ACAGGC was run?
Answer: 0.338 ± 0.0213 fold-change vs cycle 0

Question: Which binding signal does the source give for GGCGAC here?
Answer: 0.0863 ± 0.00668 fold-change vs cycle 0

Question: Which binding signal does the source give for ACCCCC here?
Answer: 0.324 ± 0.0114 fold-change vs cycle 0

Question: Which binding signal does the source give for GTCGCA here?
Answer: 0.215 ± 0.0161 fold-change vs cycle 0

Question: How did the binding signal turn out when GCTCGA was run?
Answer: 0.308 ± 0.00752 fold-change vs cycle 0

Question: For CCCAGC, which binding signal is on record?
Answer: 0.179 ± 0.0134 fold-change vs cycle 0

Question: For GTGCGA, which binding signal is on record?
Answer: 0.265 ± 0.00784 fold-change vs cycle 0

Question: Which binding signal does the source give for ACCGAC here?
Answer: 0.345 ± 0.0112 fold-change vs cycle 0

Question: With CGCGTC as the sequence, how does the binding signal read?
Answer: 0.112 ± 0.0164 fold-change vs cycle 0

Question: With ACTGGC as the sequence, how does the binding signal read?
Answer: 0.318 ± 0.0103 fold-change vs cycle 0

Question: For ACAGCG, which binding signal is on record?
Answer: 0.265 ± 0.00461 fold-change vs cycle 0

Question: For AGAGCG, which binding signal is on record?
Answer: 0.324 ± 0.0123 fold-change vs cycle 0

Question: For CGCCGC, which binding signal is on record?
Answer: 0.0234 ± 0.0032 fold-change vs cycle 0

Question: How did the binding signal turn out when AGGGGC was run?
Answer: 0.195 ± 0.00634 fold-change vs cycle 0

Question: For CTGTGC, which binding signal is on record?
Answer: 0.34 ± 0.0263 fold-change vs cycle 0

Question: How did the binding signal turn out when CCGCTA was run?
Answer: 0.299 ± 0.0278 fold-change vs cycle 0

Question: ACGTCG was tested. Which binding signal did it give?
Answer: 0.298 ± 0.0109 fold-change vs cycle 0

Question: Which binding signal does the source give for CGGCTA here?
Answer: 0.246 ± 0.00516 fold-change vs cycle 0

Question: CGCGAC was tested. Which binding signal did it give?
Answer: 0.088 ± 0.0103 fold-change vs cycle 0

Question: CGCCCC was tested. Which binding signal did it give?
Answer: 0.0728 ± 0.00775 fold-change vs cycle 0

Question: How did the binding signal turn out when GGCGAA was run?
Answer: 0.216 ± 0.00992 fold-change vs cycle 0

Question: With CATGCG as the sequence, how does the binding signal read?
Answer: 0.296 ± 0.011 fold-change vs cycle 0

Question: For ACGAGC, which binding signal is on record?
Answer: 0.322 ± 0.019 fold-change vs cycle 0

Question: GGGCAC was tested. Which binding signal did it give?
Answer: 0.144 ± 0.00697 fold-change vs cycle 0

Question: With CGCAAG as the sequence, how does the binding signal read?
Answer: 0.289 ± 0.0102 fold-change vs cycle 0

Question: For CGACAG, which binding signal is on record?
Answer: 0.332 ± 0.0161 fold-change vs cycle 0

Question: With CGCGCA as the sequence, how does the binding signal read?
Answer: 0.0534 ± 0.00681 fold-change vs cycle 0

Question: For CTGCGA, which binding signal is on record?
Answer: 0.28 ± 0.0255 fold-change vs cycle 0

Question: Which binding signal does the source give for AGCGCG here?
Answer: 0.0579 ± 0.00565 fold-change vs cycle 0

Question: GCTGCC was tested. Which binding signal did it give?
Answer: 0.109 ± 0.0113 fold-change vs cycle 0

Question: Which binding signal does the source give for AGGCCA here?
Answer: 0.313 ± 0.0175 fold-change vs cycle 0

What follows are sequences tested against T2, SALL4 ZFC4 G921D (HT-SELEX) (Mus musculus, UniProt Q8BX22 870-940, G921D) (assay: HT-SELEX; high values mean tight binding). Conditions: protein: recombinant; vector His6-GST; dsDNA, one strand shown.
T2 sequence: T1 sequence with W31R, G52D
Method in brief: as §1

Question: With GCGCTA as the sequence, how does the binding signal read?
Answer: 0.291 ± 0.093 fold-change vs cycle 0

Question: How did the binding signal turn out when GCCGCC was run?
Answer: 0.107 ± 0.0564 fold-change vs cycle 0

Question: How did the binding signal turn out when CGGGGC was run?
Answer: 0.163 ± 0.0639 fold-change vs cycle 0

Question: ATGCGG was tested. Which binding signal did it give?
Answer: 0.409 ± 0.0549 fold-change vs cycle 0

Question: Which binding signal does the source give for ACGCCC here?
Answer: 0.25 ± 0.0577 fold-change vs cycle 0

Question: With GCGGAA as the sequence, how does the binding signal read?
Answer: 0.373 ± 0.0585 fold-change vs cycle 0

Question: For CGAGCC, which binding signal is on record?
Answer: 0.272 ± 0.0858 fold-change vs cycle 0

Question: Which binding signal does the source give for ATTCTC here?
Answer: 1.41 ± 0.126 fold-change vs cycle 0

Question: Which binding signal does the source give for ACTATG here?
Answer: 1.34 ± 0.0843 fold-change vs cycle 0

Question: ACAGGC was tested. Which binding signal did it give?
Answer: 0.472 ± 0.0921 fold-change vs cycle 0

Question: How did the binding signal turn out when GGCGAC was run?
Answer: 0.208 ± 0.0638 fold-change vs cycle 0

Question: With ACCCCC as the sequence, how does the binding signal read?
Answer: 0.419 ± 0.0596 fold-change vs cycle 0

Question: How did the binding signal turn out when GTCGCA was run?
Answer: 0.341 ± 0.0831 fold-change vs cycle 0

Question: With GCTCGA as the sequence, how does the binding signal read?
Answer: 0.475 ± 0.0642 fold-change vs cycle 0

Question: For CCCAGC, which binding signal is on record?
Answer: 0.297 ± 0.0797 fold-change vs cycle 0

Question: Which binding signal does the source give for GTGCGA here?
Answer: 0.4 ± 0.0639 fold-change vs cycle 0

Question: With ACCGAC as the sequence, how does the binding signal read?
Answer: 0.497 ± 0.0584 fold-change vs cycle 0

Question: CGCGTC was tested. Which binding signal did it give?
Answer: 0.207 ± 0.0615 fold-change vs cycle 0

Question: How did the binding signal turn out when ACTGGC was run?
Answer: 0.448 ± 0.0505 fold-change vs cycle 0

Question: Which binding signal does the source give for ACAGCG here?
Answer: 0.381 ± 0.0624 fold-change vs cycle 0

Question: Which binding signal does the source give for AGAGCG here?
Answer: 0.489 ± 0.067 fold-change vs cycle 0

Question: CGCCGC was tested. Which binding signal did it give?
Answer: 0.091 ± 0.0475 fold-change vs cycle 0

Question: For AGGGGC, which binding signal is on record?
Answer: 0.332 ± 0.0629 fold-change vs cycle 0

Question: How did the binding signal turn out when CTGTGC was run?
Answer: 0.471 ± 0.046 fold-change vs cycle 0

Question: For CCGCTA, which binding signal is on record?
Answer: 0.434 ± 0.0518 fold-change vs cycle 0

Question: Which binding signal does the source give for ACGTCG here?
Answer: 0.438 ± 0.0515 fold-change vs cycle 0

Question: CGGCTA was tested. Which binding signal did it give?
Answer: 0.375 ± 0.0584 fold-change vs cycle 0

Question: Which binding signal does the source give for CGCGAC here?
Answer: 0.202 ± 0.0599 fold-change vs cycle 0

Question: CGCCCC was tested. Which binding signal did it give?
Answer: 0.173 ± 0.0648 fold-change vs cycle 0

Question: How did the binding signal turn out when GGCGAA was run?
Answer: 0.36 ± 0.0782 fold-change vs cycle 0

Question: How did the binding signal turn out when CATGCG was run?
Answer: 0.441 ± 0.076 fold-change vs cycle 0

Question: ACGAGC was tested. Which binding signal did it give?
Answer: 0.459 ± 0.061 fold-change vs cycle 0

Question: GGGCAC was tested. Which binding signal did it give?
Answer: 0.281 ± 0.0804 fold-change vs cycle 0

Question: How did the binding signal turn out when CGCAAG was run?
Answer: 0.411 ± 0.0549 fold-change vs cycle 0

Question: CGACAG was tested. Which binding signal did it give?
Answer: 0.469 ± 0.0472 fold-change vs cycle 0

Question: With CGCGCA as the sequence, how does the binding signal read?
Answer: 0.139 ± 0.0597 fold-change vs cycle 0

Question: For CTGCGA, which binding signal is on record?
Answer: 0.404 ± 0.0745 fold-change vs cycle 0

Question: How did the binding signal turn out when AGCGCG was run?
Answer: 0.159 ± 0.0595 fold-change vs cycle 0

Question: Which binding signal does the source give for GCTGCC here?
Answer: 0.217 ± 0.0947 fold-change vs cycle 0

Question: With AGGCCA as the sequence, how does the binding signal read?
Answer: 0.446 ± 0.0657 fold-change vs cycle 0
